Screening data: PubChem BioAssay, National Center for Advancing Translational Sciences (NCATS)
BAZ2B block: qHTS Assay for Inhibitors of BAZ2B; AlphaScreen BAZ2B-H3K14Ac peptide displacement; Potency, µM (titrated, usually from 114 µM), without a hit: at the top dose activity change, negative = inhibition, usual class: inhibitors; 360,000 compounds, 4.4% hits; AID 504333, 2011; note: potency is the fitted concentration of half-maximal effect; % is set by controls: 0 for no effect and ±100 for the full control effect; nearly all actives have a fitted effect of over 60% in size
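In this displacement format the biotinylated H3(5-23) peptide acetylated at Lys14 serves as ligand at 50 nM, with BAZ2B at 50 nM in PBS pH 7.4 containing 0.01% Tween-20. Donor and acceptor beads are 10 ug/mL final.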
G9a inh: qHTS Assay for Inhibitors of Histone Lysine Methyltransferase G9a; 350,000 compounds, 8.8% hits; AID 504332, 2011; G9a H3K9 monomethylation, AlphaScreen, 2 h; Potency, µM (top dose mostly 102 µM), for the others: at the highest dose activity, negative = inhibition, hits mostly inhibitors; note: potency is the fitted concentration of half-maximal effect; % is set by controls: 0 for no effect and ±100 for the full control effect; nearly all actives have a fitted effect of over 75% in size
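G9a (20 nM) preincubated 15 min RT with compounds, then 500 nM biotinylated H3K9 peptide and 20 uM SAM added; 2 h RT reaction. Monomethyl-H3K9 product detected by AlphaScreen with anti-H3K9me1 antibody, streptavidin donor and anti-rabbit IgG acceptor beads.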
PI5P4K alpha inh: qHTS for Inhibitors of phosphatidylinositol 5-phosphate 4-kinase (PI5P4K). PI5P4Kalpha enzyme, ADP-Glo luminescence, 60 min; stronger effect = lower value. max response, %. AID 652105, 2013. Phosphatidylinositol 5-phosphate 4-kinase type-2 alpha (Homo sapiens), P48426. 330,000 compounds, 1.2% hits; active = max response of -50% or lower; inconclusive = between -30% and -50%; inactive = -30% or higher; note: value at the top dose of about 77 µM; % is set by controls: 0 for no effect and ±100 for the full control effect
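Controls without substrate or without enzyme flank wells where PI5P4Kalpha converts substrate using 5 microM ATP (final). Incubation lasts 60 minutes at room temperature; ADP formed is read by ADP-Glo luminescence.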
L3MBTL1 inh: qHTS Assay for the Inhibitors of L3MBTL1. Lethal(3)malignant brain tumor-like protein 1 (Homo sapiens), Q9Y468. AlphaScreen L3MBTL1–H3K9me1 peptide binding. Potency, µM (series often up to 57.1 µM), for inactives: at the top dose activity, negative = inhibition, hits mostly inhibitors. 230,000 compounds, 0.66% hits; note: potency is the fitted concentration of half-maximal effect; % is set by controls: 0 for no effect and ±100 for the full control effect; nearly all actives have a fitted effect of over 60% in size
Target sequence (Q9Y468 whole entry, looked up): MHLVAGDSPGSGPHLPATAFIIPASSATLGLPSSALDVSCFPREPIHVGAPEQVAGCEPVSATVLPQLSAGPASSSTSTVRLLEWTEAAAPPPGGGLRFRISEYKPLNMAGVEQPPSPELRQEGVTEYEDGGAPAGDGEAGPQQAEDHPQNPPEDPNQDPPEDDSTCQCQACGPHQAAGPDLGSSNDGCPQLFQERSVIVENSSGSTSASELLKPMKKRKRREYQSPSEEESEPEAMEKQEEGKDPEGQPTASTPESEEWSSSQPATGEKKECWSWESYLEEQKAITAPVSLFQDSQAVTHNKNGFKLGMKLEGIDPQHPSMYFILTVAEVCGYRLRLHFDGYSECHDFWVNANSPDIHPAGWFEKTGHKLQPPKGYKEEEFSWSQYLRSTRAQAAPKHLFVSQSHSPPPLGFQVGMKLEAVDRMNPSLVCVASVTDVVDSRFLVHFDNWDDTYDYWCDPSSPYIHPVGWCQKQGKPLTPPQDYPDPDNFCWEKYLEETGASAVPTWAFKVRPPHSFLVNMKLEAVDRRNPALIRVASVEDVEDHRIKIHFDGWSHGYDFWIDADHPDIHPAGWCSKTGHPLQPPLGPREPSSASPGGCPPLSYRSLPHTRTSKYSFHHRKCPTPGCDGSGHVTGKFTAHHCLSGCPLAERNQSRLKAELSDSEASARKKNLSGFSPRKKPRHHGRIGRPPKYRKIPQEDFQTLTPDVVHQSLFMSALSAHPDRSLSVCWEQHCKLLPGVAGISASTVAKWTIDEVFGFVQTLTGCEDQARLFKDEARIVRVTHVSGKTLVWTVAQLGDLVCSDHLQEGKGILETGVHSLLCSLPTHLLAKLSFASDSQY
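L3MBTL1 50 nM + b-AHA-H3(1-15)K9me1 75 nM, 30 min RT; compound added, 30 min RT; streptavidin donor/Ni-chelate acceptor beads 10 ug/mL each final, 30 min RT dark; AlphaScreen read.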
JMJD2A Tudor: qHTS Assay for Inhibitors of JMJD2A-Tudor Domain; Lysine-specific demethylase 4A (Homo sapiens), O75164; AlphaScreen JMJD2A-Tudor / H3K4me3 peptide binding; Potency, µM (highest dose often 114 µM), for inactives: top-dose activity change, negative = inhibition, actives largely listed as inhibitors; 390,000 compounds, 4.4% hits; AID 504339, 2011; note: potency is the fitted concentration of half-maximal effect; % is set by controls: 0 for no effect and ±100 for the full control effect; nearly all actives have a fitted effect of over 50% in size
HP1b chromo inh: HTS for Inhibitors of HP1-beta Chromodomain Interactions with Methylated Histone Tails. AlphaScreen HP1-beta / biotin-H3K9me3 peptide binding. 390,000 compounds, 0.56% hits. Chromobox protein homolog 1 (Homo sapiens), P83916. Potency, µM (titrated, usually from 114 µM), without a hit: at the top dose activity change, negative = inhibition, actives largely listed as inhibitors; note: potency is the fitted concentration of half-maximal effect; nearly all actives have a fitted effect of over 70% in size
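AlphaScreen: HP1-beta (50 nM) preformed 30 min with biotin-H3(1-18)K9me3 peptide (50 nM) in PBS pH 7.4, 0.01% Tween-20. Compound added for 30 min at RT, then streptavidin donor/nickel chelate acceptor beads (10 ug/mL) for 30 min.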
Numbers without * were called inactive; ? = inconclusive; nt = not tested or not shown; ! = a repeat was not active; [ ] = remark or other dose. Most compounds without a hit are left out; they make up all but 11% or so of the library. Unless noted, calls come from the whole dose curve; as a rule, active = well fitted inhibition curve with a large enough effect; inconclusive = small, poorly fitted or top-dose-only effect; inactive = no such curve, though single readings can be large or run the other way.

SMILES | BAZ2B block | G9a inh | PI5P4K alpha inh | L3MBTL1 inh | JMJD2A Tudor | HP1b chromo inh
Cc1ccc(Cn2c(C)c(CNCc3ccc(OC(C)C)cc3)c(C(=O)O)c2C)cc1 | ? | -34%[59 µM] | nt | nt | -24% | -4%
OCCC1CN(Cc2ccccc2O)CCN1CCCc1ccccc1 (stereo unspecified) | 1% | ? | -1 | -2% | -12% | 24%
Cc1cc(SC2CCOC2=O)nc2ccccc12 (stereo unspecified) | 4% | ? | -1 | -20% | -5% | 38%
COC(=O)c1cc2occc2n1Cc1nc(-c2ccccc2)oc1C | -25% | -8%[59 µM] | nt | nt | 4% | 32%
CCOC(=O)c1c(CSC(=N)N)n(-c2ccccc2)c2cc(Br)c(OC(C)=O)cc12 | ? | 50µM* | -8 | -17% | ? | -15%
COc1ccc(S(=O)(=O)N(Cc2nc(-c3ccc(C)cc3)no2)C2CCCCC2)cc1 | -2% | 19%[59 µM] | nt | nt | 10% | 56%
Cc1ccccc1Nc1cc2ccccc2c(=O)[nH]1 | -35% | ? | -10 | -14% | 45µM*! | -9%
COCCn1nnnc1C(c1cccs1)N1CCN(c2cc(C)ccc2C)CC1 (stereo unspecified) | -37% | -44%[12.7 µM] | nt | nt | 79µM* | -16%
CCC1(c2ccccc2)NC(=S)N(c2ccc(C)cc2)N1 (stereo unspecified) | -37% | ? | 6 | nt | -35% | 37%
O=C(O)CCNc1ccc2c(c1)OCCO2 | -9% | ? | 1 | 12% | 45µM* | 1%
Cc1cccc(NC(=O)CSc2nc3ccccc3o2)c1 | 15% | 11% | -3 | 8% | 7% | 67%
O=[N+]([O-])c1cccc(S(=O)(=O)N2CCN(c3nc(-c4cccs4)nc4ccccc34)CC2)c1 | nt | nt | nt | nt | -33% | 9%
CN(C)/C=N/C(=S)Nc1ccc(Cl)cc1 | -25% | -5% | 0 | -7% | -23% | 5%
O=S(=O)(c1ccccc1)N1CCN(S(=O)(=O)c2ccc(F)cc2)CC1 | 2% | 26%[0.501 µM] | 0 | 2%[2.29 µM] | -8% | 18%
Cc1ccc(OCCCn2ccnc2)c(Br)c1 | 56µM* | 14µM* | 1 | -4% | 22µM* | ?
COC(=O)C1=C(C)N(Cc2cccnc2)C(=O)/C1=C\c1sccc1C | 35µM* | nt | 0 | ? | 45µM* | 35µM*
Cc1ccc(C)c(NC(=O)CSc2nccn2-c2cccc(C)c2C)c1 | 10µM* | 18µM* | nt | nt | ? | ?
CC1CCCCC1NC(=O)CCCn1c(=S)[nH]c2ccsc2c1=O (stereo unspecified) | -1% | 32µM* | -2 | nt | -11% | 53%
Cc1ccccc1CS(=O)(=O)Cc1ccc(C(=O)NCc2ccccn2)o1 | 50µM* | 40%[0.501 µM] | 0 | -6% | -17% | 40%
Cc1n[nH]c(=O)c2c(NC(=O)CSc3ccccc3Cl)oc(C)c12 | 13% | 32µM* | -15 | -4% | -18% | 0%
CC1=NN(c2ccc(Cl)c(C(=O)O)c2)C(=O)C1 | -26% | 50µM* | -17 | ? | 56µM* | -38%
O/N=C1\CCCc2c1nc(-c1ccccc1F)n2O | 50µM* | 22µM* | -2 | nt | 32µM* | -2%
COc1ccc2ccc3c(c2c1)N=C[C@]1(O3)N(C)c2ccccc2C1(C)C | 50µM* | 29%[0.501 µM] | ? | 0% | -28%[11.4 µM] | ?
CCCSCCCNC(=O)Cn1c(-c2cccs2)cc2ccccc21 | 0% | 3%[59 µM] | nt | nt | -25% | 17%
Cc1ccc(CN2c3ccccc3S(=O)(=O)c3ccccc32)cc1 | -43% | -28%[59 µM] | nt | nt | -17% | 4%
SMILES | BAZ2B block | G9a inh | PI5P4K alpha inh | L3MBTL1 inh | JMJD2A Tudor | HP1b chromo inh
O=[N+]([O-])c1ccccc1S(=O)(=O)Nc1ccc(S(=O)(=O)Nc2nccs2)cc1 | -21% | 45µM* | -6 | nt | -24% | -14%
NNc1cc([N+](=O)[O-])cc2c1C(=O)N(Cc1ccccc1)S2=O (stereo unspecified) | ? | 2.8µM* | -66* | -18% | 56µM* | -2%
CCN(CC)CCCn1c2c(c(SCC(=O)Nc3ccc(F)c(F)c3)nc1=O)CCC2 | -5% | -43% | -1 | -1% | -1% | 28%
N#Cc1c(N)n(-c2ccc(C(=O)O)cc2)c2nc3ccccc3nc12 | 2% | -5%[59 µM] | -2 | 3% | 7% | 39%
O=C(NCc1nnnn1-c1ccc(F)cc1)c1ccc(S(=O)(=O)N2CCOCC2)cc1 | nt | nt | 0 | nt | nt | nt
COc1cc(/C=N/Nc2ccc3ccccc3c2)ccc1OC(=O)c1ccco1 | -35% | 7.9µM* | -15 | -1% | -15% | 17%
O=C(Nc1nnc(S(=O)(=O)N2CCCCC2)s1)c1ccccc1Br | -7% | -8% | -13 | 1% | -13% | 50%
Cc1ccc(C)c(N2CCN(S(=O)(=O)c3c(C(=O)N4CCCCC4)c(C)n(C)c3C)CC2)c1 | ? | 79µM* | 5 | nt | ? | 10%
Cc1ccc(-n2ncc3c(NCCCn4ccnc4)ncnc32)cc1 | ? | 0%[59 µM] | nt | nt | -26% | -4%
CCCOc1ccc(C(=O)N(Cc2ccc(N(C)C)cc2)CC2CCCO2)cc1 (stereo unspecified) | 40µM* | 11µM* | nt | nt | 40µM* | ?
CCCCNC(=O)CN1C(=O)c2cccnc2Sc2ccccc21 | 3% | -2%[59 µM] | nt | nt | -4% | 60%
COCCn1c(SCC(=O)c2ccc(F)cc2)nnc1C(C)C | -11% | ? | -15 | nt | 45µM* | 5%
O=C(O)c1cc(O)c2c(c1)[C@H]([C@H]1c3cc(C(=O)O)cc(O)c3C(=O)c3c(O[C@@H]4O[C@H](CO)[C@@H](O)[C@H](O)[C@H]4O)cccc31)c1cccc(OC3O[C@H](CO)[C@@H](O)[C@H](O)[C@H]3O)c1C2=O (stereo partly specified) | 0.79µM* | 1.3µM* | -79* | 0.16µM* | 0.32µM* | ?
COc1ccc(C2(Nc3cccc(C(=O)O)c3C)C(=O)c3ccccc3C2=O)cc1 | 9%[57.1 µM] | 4%[59 µM] | nt | nt | 1% | 20%
CCOc1ccc(NC(=O)c2c(NC(=O)CNCCN3CCOCC3)sc3c2CCC3)cc1 | 45µM* | 40µM* | -3 | nt | 79µM* | 3%
